Compounds with a hit are over-represented: about 27% of the library has one in this group of screens.
sEH activator: increases human soluble epoxide hydrolase activity; P34913; purified human sEH enzymatic activity, activator screen; activation, % at 2 µM; actives 0.04% (n = 91,000); AID 717; in the data active = activation above about 37%
CYP2C19 act: cytochrome P450 2C19 (human) activation. P33261. recombinant CYP2C19, luciferin-H EGE luminescence; stronger effect = higher value; 0 = fully inhibited enzyme, 1 = untreated enzyme. activation factor at 5 µM. 96,000 tested, under 10 active. AID 1025;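 active = activation factor of at least 2 at 5 µM in the primary screen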;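 also: 0 = wells with 2.5 mM tranylcypromine and 1 = vehicle-only wells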
Target sequence (P33261 whole entry, looked up): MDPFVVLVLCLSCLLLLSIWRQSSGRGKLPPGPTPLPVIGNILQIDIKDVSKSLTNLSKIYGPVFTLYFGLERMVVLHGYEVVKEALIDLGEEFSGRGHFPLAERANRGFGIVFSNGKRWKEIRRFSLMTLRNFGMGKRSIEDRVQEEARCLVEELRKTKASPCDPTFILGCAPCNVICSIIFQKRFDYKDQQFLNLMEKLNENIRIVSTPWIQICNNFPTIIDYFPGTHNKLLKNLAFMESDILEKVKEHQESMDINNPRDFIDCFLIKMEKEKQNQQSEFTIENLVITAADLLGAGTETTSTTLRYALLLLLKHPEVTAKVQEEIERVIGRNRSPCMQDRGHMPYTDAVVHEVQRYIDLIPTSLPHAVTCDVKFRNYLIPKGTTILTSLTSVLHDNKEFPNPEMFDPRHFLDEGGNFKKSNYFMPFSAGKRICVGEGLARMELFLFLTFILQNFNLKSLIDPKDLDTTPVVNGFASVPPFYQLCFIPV
CYP2C9 inh: blocks human cytochrome P450 2C9 | P11712 | actives 20% (n = 96,000) | AID 777 | CYP2C9 Supersomes, luciferin-H conversion, luminescence | inhibition, % at 5 µM;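 active = blocking of liver enzyme CYP2C9 beyond about 50% at 5 µM, limit read from the data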
sEH inhibitor: inhibitors of human soluble epoxide hydrolase; P34913; recombinant human sEH enzymatic activity assay; inhibition, % at 2 µM; actives 0.34% (n = 91,000); in the data active = inhibition above about 80%
CYP2C19 inhib: blocks human cytochrome P450 2C19; actives 21% (n = 96,000); inhibition, % at 5 µM; P33261; CYP2C19 Supersomes, luciferin-H EGE luminescence, 30 min;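 active = CYP2C19 inhibition above a set limit at 5 µM in the primary screen, cut at about 50% in these data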;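 also: plate controls were negative control wells for no effect and 2.5 mM tranylcypromine positive control for full effect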
CYP2C9 act: CYP2C9 (human) activation; AID 1024; actives 1.4% (n = 96,000); activation factor at 5 µM; P11712; recombinant CYP2C9, luciferin-H conversion, luminescence; stronger effect = higher value; factor 1 = untreated enzyme, 0 = blocked;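 active = activation factor of 2 or more for CYP2C9 at a 5 µM dose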;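 also: 0 = sulfaphenazole-blocked wells and 1 = vehicle-only wells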
* hit, by the source's call; nt = not tested or not shown.

SMILES | sEH activator | CYP2C19 act | CYP2C9 inh | sEH inhibitor | CYP2C19 inhib | CYP2C9 act
O=C(Nc1cccnc1)c1ccccc1Oc1ccccc1 | -2 | 0.4 | 55* | 5 | 64* | 0.5
Cc1ccc(Cn2cnc3ccccc32)cc1 | 11 | 0.2 | 58* | -16 | 77* | 0.4
CC1CCc2cc(F)ccc2N1C(=O)c1ccc2c(c1)OCO2 (configuration not stated) | -1 | 0.4 | 26 | 2 | 62* | 0.7
Cc1ccnc(NC2OC(=O)c3ccccc32)c1 (configuration not stated) | 7 | 0.8 | -16 | -5 | 16 | 1.2
CC(c1ccco1)N(C(=O)C12CC3CC(CC(C)(C3)C1)C2)c1ccccn1 (configuration not stated) | 9 | 0.6 | 23 | -11 | 42 | 0.8
Cc1cccc(C)c1NC(=O)C1NC(=O)CC1c1ccccc1 (configuration not stated) | 1 | 0.9 | -7 | 2 | 6 | 1.1
CCOC(=O)Cn1c(=O)sc2ccccc21 | -4 | 0.5 | 4 | 4 | 47 | 1
CCn1nc(NC(=O)c2ccncc2)c2cc3ccccc3nc21 | nt | 0.3 | 67* | nt | 70* | 0.3
COC(=O)C1=C(N)Oc2cc(C)n(Cc3cccnc3)c(=O)c2C1c1cccc(OC)c1OC (configuration not stated) | -2 | 0.7 | 50* | 2 | 35 | 0.5
CCc1nnc(NC(=O)CSc2nc(-c3ccc(OC)cc3)ns2)s1 | -4 | 0.7 | 72* | 7 | 31 | 0.3
Cc1ccc(C(=O)CSc2nnc(-c3c[nH]c4ccccc34)o2)cc1 | 13 | 0.6 | 53* | -10 | 38 | 0.5
CCOC(=O)C(C)Oc1c(Br)cc(C2NC(=O)NC(C)=C2C(C)=O)cc1OCC (configuration not stated) | -14 | 0.4 | 55* | 14 | 58* | 0.4
CC(C)NC(=O)NC(=O)COc1cccc2c1OC(C)(C)C2 | 0 | 0.1 | 32 | 2 | 93* | 0.7
COc1ccc(NC(=O)C2CCCN(C)C2)cc1OCC(C)C (configuration not stated) | -6 | nt | nt | 7 | nt | nt
CC(=O)c1c(OC(=O)c2ccccc2)c2ccccc2n1C | -5 | 0.7 | 3 | 6 | 33 | 1
Cc1ccc(OC(=O)COc2ccccc2)c(-n2nc3ccccc3n2)c1 | 10 | 1 | -2 | -7 | -4 | 1
CC(CCN(C)C)OC(=O)c1ccc(C(C)c2ccccc2)o1 (configuration not stated) | 3 | 0.4 | 10 | -3 | 61* | 0.9
Cn1c(SCc2ccc(F)cc2)nnc1-c1ccccn1 | -17 | 0.1 | 5 | 15 | 88* | 0.9
COc1ccc(OC)c(NC(=O)CSc2nnc(CNc3ccc(C)cc3C)o2)c1 | 6 | 0.2 | -24 | -6 | 81* | 1.2
COc1cc(C2C(C#N)=C(N)Oc3cc(C)oc(=O)c32)cc2c1OCO2 (configuration not stated) | 1 | 0.8 | 54* | -1 | 20 | 0.5
Cc1nnc(NC(=O)CSc2nnnn2Cc2ccccc2)s1 | 6 | 1 | 86* | -4 | -2 | 0.1
CCN(CC)S(=O)(=O)c1ccc(OC)c(NC(=O)c2cccc([N+](=O)[O-])c2C)c1 | -6 | nt | nt | 5 | nt | nt
Cc1ccc(N2CCN(/N=C/c3sccc3C)CC2)cc1 | -2 | 0.5 | -179 | 5 | 50 | 2.8*
O=C(c1cn(-c2ccccc2)nc1-c1cccs1)N1CCN(c2ccccc2)CC1 | -3 | 0 | 98* | 5 | 96* | 0
Cc1ccc(/C=N/N2C(=S)SC(C)(C)C2N(O)C(=O)Nc2ccc([N+](=O)[O-])cc2)cc1 (configuration not stated) | -7 | 0.8 | 30 | 10 | 23 | 0.7
SMILES | sEH activator | CYP2C19 act | CYP2C9 inh | sEH inhibitor | CYP2C19 inhib | CYP2C9 act
CC(=O)c1cccc(OCCN2C(=O)NC(C)(C)C2=O)c1 | 0 | 0.7 | 50* | 0 | 34 | 0.5
CCOC(=O)N1CCC(NC(=O)c2cc(S(=O)(=O)N(CC)CC)ccc2F)CC1 | -52 | 0.8 | 43 | 51 | 15 | 0.6
Cc1cc2c(N=O)c(NO)ccc2[nH]1 | -4 | 0.7 | 46 | 4 | 26 | 0.5
CCOC(=O)C(NC(=O)c1ccccc1)(Nc1nnc(C)s1)C(F)(F)F (configuration not stated) | -3 | nt | nt | 4 | nt | nt
N#CCCSCc1ccc(OCC(=O)O)cc1 | -1 | 1.1 | -35 | 2 | -10 | 1.3
COc1cccc(N2C(=O)CC(N3CCC(C(N)=O)(N4CCCCC4)CC3)C2=O)c1 (configuration not stated) | 0 | nt | nt | 1 | nt | nt
O=C(O)COc1c(F)c(F)c(C(F)(F)F)c(F)c1F | nt | 1 | 14 | nt | -2 | 0.9
Cc1ccc(OCCn2c(CCCO)nc3ccccc32)cc1 | 11 | 0.4 | 28 | -10 | 59* | 0.7

Screening data as filed in PubChem BioAssay.
